Source: PubChem BioAssay (NCI)
Several values for one entry are separate records, joined by “and”; a condition that tells them apart may be missing. Equal entries are not always repeated. This is part of a sample that, as a whole, favours compounds with a hit. Of some 83,000 tested, about 20% had one in any assay.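 Each cell line was grown in a 96-well plate and treated with one concentration of compound for 48 hours. Values below 10 were considered active.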 Activity calls are given as the source filed them.

system: HL-60(TB) leukemia; assay: NCI-60 one-dose screen, 48 h (100 = growth as untreated, 0 = no growth, -100 = all killed); details: 10 µM unless noted

SMILES	growth
CC1=CSC2=NC(c3ccc(Cl)c(Cl)c3)=CC(c3ccc(Cl)cc3)N12 (centres undefined)	47.7% (inactive)
S=c1ssnc1-c1ccccn1	-43.5% (active)
O=C1/C(=C/c2ccccc2Br)COc2ccc(O)c(O)c21	-9.04% (active)
OCCCCCCNc1ncnc2cc(Cl)ccc12	88.9% (inactive)
COc1ccc2nc3cc(Cl)ccc3c(NCCCNC(C)=O)c2c1	57.7% (inactive)
OCCOCCN(Cc1ccccn1)Cc1cc(I)cc(I)c1O	63.3% (inactive)
CCS(=O)(=O)c1cc(=O)[nH]c(=O)[nH]1	117% (inactive)
N#C/C(=C\c1ccc(Br)cc1)n1nnc2ccc(F)cc21	-23.2% (active)
C(=N\OCCc1ccccc1)/c1ccccn1	99.3% (inactive) and 85.5% (inactive)
COc1ccc(NC(=O)c2cccc(-c3cc(=O)c4c(O)c(OC)c(OC)cc4o3)c2)cc1	130% (inactive)
CC(=O)/C(=C\c1c(-c2ccccc2)[nH]c2ccccc12)S(C)(=O)=O	-55.2% (active)
COc1ccc(CCN2C(=O)CCC3=C2CCCC3=O)cc1OC	107% (inactive)
ClCCn1c(CCl)nc2ccc(Cl)cc21	-69% (active)
Cc1ccc(-c2cc(O)c(-c3ccc(C)cc3C)cc2O)c(C)c1	21.2% (inactive)
N#Cc1c(C(F)(F)F)cc(Nc2ccc3nc(NCCN4CCCC4)oc3c2)n2c1nc1ccccc12	86.6% (inactive)
CC1(C)OC(=O)CC1=O	91.5% (inactive)
Cc1cc(C)cc(CCCCCCCCCCCCCCCCCC(=O)O)c1	71% (inactive)
Cc1nn(-c2ccccc2)c2nc3nc4c(c(N)c3c(-c3ccc(Cl)cc3)c12)CCCC4	104% (inactive)
CN(c1cc2ncc(=O)[nH]c2cc1NC(N)=NCc1ccc(Cl)cc1)C1CCCCC1	52.9% (inactive)
COc1cc2cc(Oc3ccc(NC(=O)Nc4cccc(C(F)(F)F)c4)cc3)c(C)nc2cc1OCCN1CCOCC1	66.9% (inactive)

SMILES	growth
CCCCCCN(CCCCCC)c1ccc(/C=C2/SC(=O)N(c3nc(N4CCCC4)nc(N4CCCC4)n3)C2=O)c(C)c1	20.2% (inactive)
Nc1nc(Cl)nc2c1ncn2C1OC(CO)C(O)C1O (centres undefined)	-20.7% (active) and -3.23% (active)
Cn1ccnc1C(=O)C(=O)Nc1ccc(CC(=O)Nc2ccccc2)cc1	107% (inactive)
O=C(OCc1ccc2c(Cl)cc(Cl)c(O)c2n1)n1cncn1	17.7% (inactive)
CC(C)(C)OC(=O)N1CCCN(CCNc2nccc(-c3c(-c4cccc(O)c4)nc4sccn34)n2)S1(=O)=O	104% (inactive)
COc1ccc2c(c1)[n+]([O-])c(C#N)c(NC(=O)c1ccco1)[n+]2[O-]	108% (inactive)
O=C(Nc1cccc(Cl)c1)c1cc([N+](=O)[O-])ccc1O	44.4% (inactive)
O=C(Nc1ccc(Oc2cccc(Cl)c2)c(Cl)c1)c1cnccn1	1.5% (active)
Clc1cnc(Nc2ccc(OCCN3CCCC3)cc2)nc1NCc1ccco1	-26.5% (active)
CC(C)N(Cc1ccccc1)c1c(S)ssc1=S	-23.3% (active)
CCOC(=O)c1ccc2[nH]c(-c3ccccc3)cc(=O)c2c1	95.3% (inactive)
COC(=O)Nc1nc2ccc(C(=O)c3ccccc3N(C)C3COC3)cc2[nH]1	15.6% (inactive)
O=C1c2ccccc2C(=O)c2c(NCCNCCO)ccc(NCCNCCO)c21	64.9% (inactive) and 11.4% (inactive) and 2.46% (active)
O=[N+]([O-])c1ccc(NS(=O)(=O)c2cc(Cl)ccc2Cl)c2ccccc12	33.4% (inactive)
COc1cc2c(Nc3ccc(Cl)c(Cl)c3F)ncnc2cc1OCC1C[C@@H]2CN(C)C[C@@H]2C1 (some centres undefined)	-53.2% (active) and 41.1% (inactive)
Cc1nc(N)sc1-c1ccnc(Nc2ccc(N3CCOCC3)cc2)n1	43.9% (inactive)
c1ccc2c(CC3=NCCN3)cccc2c1	107% (inactive) and 103% (inactive)
O=C(CCN1CCCC1)Nc1ccc2c(Nc3ccccc3)c3ccccc3nc2c1	-46% (active)
CCCCCCCCCCCCCCCCCCOc1ccccc1CC(=O)OCCC[N+](C)(C)C	9.1% (active)
